Bioassay records (PubChem BioAssay)
ASM inhibitor – inhibitors of human secretory acid sphingomyelinase; P17405; placental ASM, HMU-PC fluorogenic substrate, 60 min; Potency, µM (doses to about 57.5 µM), for the others: at the top dose activity change, negative = inhibition, hits mostly inhibitors; 340,000 compounds, 0.006% hits; further: potency means the concentration at half of the fitted maximal effect
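Human placenta-derived ASM preincubated with compound 10 min at room temperature, then reacted with 9 uM (final) fluorogenic HMU-PC substrate for 60 min at 37 C. Stop solution raises pH to 10; fluorescence read at Ex 386/Em 447 nm.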
Apoferritin bind – binds horse apoferritin like a general anesthetic; AID 485281; Potency, µM (series often up to 77.5 µM), without a hit: at the top dose activity change, negative = displacement, hits mostly inhibitors; 350,000 compounds, 0.074% hits; P02791; apoferritin/1-aminoanthracene competitive binding, fluorescence; further: potency means the concentration at half of the fitted maximal effect; on the % scale 0 is the no-effect control and ±100 the full control effect; nearly all actives have a fitted effect of over 20% in size
Target sequence (P02791 2-175 limits assumed): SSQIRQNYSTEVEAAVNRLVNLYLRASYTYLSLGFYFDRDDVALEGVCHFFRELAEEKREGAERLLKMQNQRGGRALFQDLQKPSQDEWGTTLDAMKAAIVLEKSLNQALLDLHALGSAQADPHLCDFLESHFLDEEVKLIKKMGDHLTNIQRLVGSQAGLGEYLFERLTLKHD
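Probe: 1-aminoanthracene (50% saturated, PBS). Protein: horse-spleen apoferritin, 10 uM. Incubation: 10 min, room temperature. Detection: 380 nm excitation, 535 nm emission. Analysis: normalized response, four-parameter Hill.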
TSHR antagonist – human thyrotropin receptor antagonism; TSHR-expressing cells, TSH-stimulated cAMP HTRF, 2 h; hits give low values; activity change, negative = inhibition, % at 11.5 µM; 330,000 compounds, 0.2% hits; AID 504810;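 active means activity change below a set negative limit, meaning inhibition stronger than a set level, cut at about -70% in these data; inconclusive means activity change between two set negative limits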; further: on the % scale 0 is the no-effect control and ±100 the full control effect
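Inhibition of cAMP made by TSHR-expressing cells under TSH stimulation (4nM final, EC80; 2 h, 37 deg C) is quantified with a one-step lysis HTRF kit, anti-cAMP cryptate versus cAMP-d2.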
BRCA1 expr up – increases BRCA1 expression. 380,000 compounds, 1.1% hits. Potency, µM (top dose mostly 46.1 µM), for the others: at the top dose activation, most hits filed as activators. MCF7-BRCA1-FFLuc reporter, luminescence, 48 h; response scale: scaled: vehicle 0%, 10 µM genistein 100%; further: potency means the concentration at half of the fitted maximal effect; nearly all actives have a fitted effect of over 80% in size
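Cells: MCF7-BRCA1-FFLuc, 2000/well. Exposure: 48 h, 37 °C, 5% CO2. Read: luminescence, 15 min post-substrate. Controls: genistein 10 microM (maximal activation), DMSO (neutral).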
TSG101-PTAP inh – blocks PTAP/TSG101 interaction to inhibit HIV-1 budding; Fluorescence polarization, FITC-PTAP peptide / Tsg101 binding; Potency, µM (top dose mostly 115 µM), inactives show at the top dose activity change, negative = inhibition, most hits filed as inhibitors; Q99816; 340,000 tested, under 10 active; active means well fitted inhibition curve with a large enough effect in the main read-out, with a control signal flat, not every such curve was filed as active; inconclusive means small, poorly fitted or top-dose-only effect, or effect the other way, or a change in a side signal; inactive means no such curve, though single readings can be large or run the other way; further: potency means the concentration at half of the fitted maximal effect; % of control where 0% means no effect
Target sequence (Q99816 whole entry, looked up): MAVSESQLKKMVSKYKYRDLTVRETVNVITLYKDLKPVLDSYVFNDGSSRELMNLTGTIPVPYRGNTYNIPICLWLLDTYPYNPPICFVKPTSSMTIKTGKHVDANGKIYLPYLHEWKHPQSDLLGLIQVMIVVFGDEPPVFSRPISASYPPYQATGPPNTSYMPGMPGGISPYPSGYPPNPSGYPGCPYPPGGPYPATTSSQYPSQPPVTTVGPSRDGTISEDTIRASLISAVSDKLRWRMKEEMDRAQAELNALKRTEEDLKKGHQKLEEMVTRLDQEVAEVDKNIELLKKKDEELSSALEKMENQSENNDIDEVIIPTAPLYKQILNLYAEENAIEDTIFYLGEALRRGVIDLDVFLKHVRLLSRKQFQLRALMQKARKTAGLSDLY
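Compounds were pin-transferred onto Tsg101 binding domain (10 uM final) in HEPES pH 7.5 buffer, then FITC-PTAP peptide was added at 50 nM final. After 20 min at RT, polarization reported peptide displacement across a qHTS concentration series.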
Numbers without * were called inactive; [ ] = dose if it differs, or a comment. Rows were chosen to be rich in hits. Some 1.2% of all compounds tested hit in one or more screens of this group. Unless noted, the call rests on the fitted dose curve; in most records, active means well fitted curve in the direction sought with a large enough effect; inconclusive means small, poorly fitted or top-dose-only effect, or another doubt; inactive means no such curve, though single readings can be large; an effect the other way counts as inactive or inconclusive.

How did C[C@]12CC[C@H]3[C@@H](CC[C@]4(O)C[C@@H](O)CC[C@]34C=O)[C@@]1(O)CC[C@@H]2C1=CC(=O)OC1 do in these assays?
ASM inhibitor: 2%; TSHR antagonist: -72*; BRCA1 expr up: -68%; TSG101-PTAP inh: 0%

What do the screens show for `CCCCn1cc[n+](C)c1`?
Apoferritin bind: 0%

Results for CC12CCC3C(CCC4(O)CC(O)CCC34C=O)C1(O)CCC2C1=CC(=O)OC1 (stereo not drawn) ?
ASM inhibitor: 1%; BRCA1 expr up: -88%; TSG101-PTAP inh: 0%

How did COC(=O)C1=C(c2ccc(-c3ccccc3)c(F)c2)C[C@@H]2CC[C@H]1N2C(=O)NCCO do in these assays?
ASM inhibitor: 0%; TSHR antagonist: -9; BRCA1 expr up: -11%; TSG101-PTAP inh: -4%

How did O=[N+]([O-])c1ccc(N2CC2)c([N+](=O)[O-])c1 do in these assays?
ASM inhibitor: -3%; BRCA1 expr up: -16%; TSG101-PTAP inh: -2%

What do the screens show for `O=C1C(Cl)=C(Cl)C(=O)C(Cl)=C1Cl`?
Apoferritin bind: -17%

How did C[C@H](N)C(=O)N[C@@H](C)C(=O)N[C@@H](Cc1ccccc1)C(=O)CCl do in these assays?
Apoferritin bind: 4%

How did COc1cc(C(C)=O)ccc1OC(=O)N(C)c1ccccc1 do in these assays?
ASM inhibitor: -6%; Apoferritin bind: inconclusive; TSHR antagonist: -122*; BRCA1 expr up: -2%; TSG101-PTAP inh: -5%

How did Cc1nonc1OCCNc1ccc([N+](=O)[O-])c2cccnc12 do in these assays?
ASM inhibitor: -14%; Apoferritin bind: -14%; TSHR antagonist: -1; BRCA1 expr up: -6%; TSG101-PTAP inh: -3%

What do the screens show for `CC(C)(C)OC(=O)C(Br)CCBr` (stereo not drawn)?
Apoferritin bind: -1%

How did Cc1cc(SCc2sc(-c3ccc(C(F)(F)F)c(F)c3)nc2C)ccc1OCC(=O)O do in these assays?
Apoferritin bind: -18%

Results for COC(=O)C1=C(c2ccc(-c3ccccc3)c(F)c2)C[C@@H]2CC[C@H]1N2C(=O)NCc1ccco1 ?
ASM inhibitor: -16%; TSHR antagonist: -83*; BRCA1 expr up: -38%; TSG101-PTAP inh: 1%

What do the screens show for `Cc1nc2ccc(NC(=O)c3ccc(Cl)s3)cc2s1`?
ASM inhibitor: 9%; Apoferritin bind: -11%; TSHR antagonist: -6; BRCA1 expr up: 3.5µM*; TSG101-PTAP inh: -2%

Results for C/C(=N\NC(N)=S)C12CC3CC(CC(C3)C1)C2 ?
ASM inhibitor: 0%; Apoferritin bind: 8.9µM*; TSHR antagonist: -42; BRCA1 expr up: -40%; TSG101-PTAP inh: 0%

How did Cc1ccc(-c2ccc(=O)n(CCC(=O)N3CCC4(CC3)OCCO4)n2)cc1 do in these assays?
ASM inhibitor: 1%; Apoferritin bind: inconclusive; TSHR antagonist: 11; BRCA1 expr up: 11µM*; TSG101-PTAP inh: -3%

How did Cc1nn(CC(C)C)c(Cl)c1C(=O)NC1CCC(C)CC1 (stereo not drawn) do in these assays?
ASM inhibitor: 0%; TSHR antagonist: 0; BRCA1 expr up: 3.2µM*; TSG101-PTAP inh: -3%

What do the screens show for `Cc1ccc(-c2cc(-c3ccccc3)cc(-c3ccccc3)[n+]2-c2ccccc2)cc1`?
ASM inhibitor: -3%; TSHR antagonist: -94*; BRCA1 expr up: -81%; TSG101-PTAP inh: 2%

How did CON(C)C(=O)Nc1ccc(Br)c(Cl)c1 do in these assays?
Apoferritin bind: -17%

Results for C[C@@H]1Cc2c(Cl)cc(C(=O)N[C@H](Cc3ccccc3)C(=O)O)c(O)c2C(=O)O1 ?
Apoferritin bind: 131%

Results for Cc1ccc(-n2c(=O)[nH]c3ccccc3c2=O)cc1[N+](=O)[O-] ?
BRCA1 expr up: 11µM*

What do the screens show for `CN(C)c1ccc(N=O)cc1`?
BRCA1 expr up: 0%

How did Cc1cccc(OCCNc2ncccc2[N+](=O)[O-])c1 do in these assays?
BRCA1 expr up: 11µM*

What do the screens show for `Cc1c(F)c(F)c(COC(=O)C2C(/C=C(\Cl)C(F)(F)F)C2(C)C)c(F)c1F` (stereo not drawn)?
Apoferritin bind: 10%

How did CC(=O)[C@H]1CC[C@H]2C3CC[C@H]4C[C@](C)(O)CC[C@]4(C)C3CC[C@]12C (stereo partly drawn) do in these assays?
Apoferritin bind: -6%

What do the screens show for `COC(=O)C1=C(c2ccc(-c3ccccc3)c(F)c2)C[C@@H]2CC[C@H]1N2C(=O)NC(C)C`?
ASM inhibitor: -17%; TSHR antagonist: -93*; BRCA1 expr up: -53%; TSG101-PTAP inh: -1%

Results for C[C@H]1O[C@@H](OC2CC[C@]3(C=O)[C@H]4CC[C@]5(C)[C@@H](C6=CC(=O)OC6)CC[C@]5(O)[C@@H]4CC[C@]3(O)C2)CC2OC(C)(C)OC21 (stereo partly drawn) ?
ASM inhibitor: -5%; Apoferritin bind: 1%; TSHR antagonist: -74*; BRCA1 expr up: -81%; TSG101-PTAP inh: -2%

Results for CN1C(=O)[C@]23CC4=CC=C[C@H](O)[C@H]4N2C(=O)[C@@]1(CO)SS3 ?
Apoferritin bind: -6%

How did O=c1[nH]c2ccccc2c(=O)n1-c1cccc(Cl)c1 do in these assays?
ASM inhibitor: 7%; Apoferritin bind: -7%; TSHR antagonist: 2; BRCA1 expr up: 46%; TSG101-PTAP inh: -3%

Results for Nc1c([N+](=O)[O-])ccc(Oc2ccccc2)c1Cl ?
Apoferritin bind: -24%

How did O=[N+]([O-])c1ccc(Sc2nc3ccccc3o2)c([N+](=O)[O-])c1 do in these assays?
ASM inhibitor: 0%; Apoferritin bind: -16%; TSHR antagonist: -71*; BRCA1 expr up: -95%

Results for COc1cc(CC2C(=O)N(C)C(=O)N(C)C2=O)ccc1OCc1ccccc1 ?
ASM inhibitor: -4%; Apoferritin bind: -23%; TSHR antagonist: -13; BRCA1 expr up: 13µM*; TSG101-PTAP inh: 0%

How did Cc1ccc(NC(=O)OC(C)CNC(=O)Oc2cccc(C)c2)cc1 (stereo not drawn) do in these assays?
ASM inhibitor: -1%; Apoferritin bind: inconclusive; TSHR antagonist: -3; BRCA1 expr up: 11µM*; TSG101-PTAP inh: -2%

What do the screens show for `CN(C)c1ccc(N=Nc2ccccc2)cc1`?
BRCA1 expr up: 10µM*

How did CC(C)=CCC[C@](C)(O)C1CC[C@]2(C)[C@@H]1CC[C@@H]1[C@@]3(C)CCC(=O)C(C)(C)[C@@H]3CC[C@]12C (stereo partly drawn) do in these assays?
Apoferritin bind: 39%
